D3 ag: activates the human D3 dopamine receptor; 410,000 compounds, 0.58% hits; AID 652048; D3R DiscoveRx beta-arrestin cells, luminescence, 90 min; max activation, %; P35462; in the data active = max activation above about 30%; note: 0% is about no effect
Target sequence (P35462 whole entry, looked up): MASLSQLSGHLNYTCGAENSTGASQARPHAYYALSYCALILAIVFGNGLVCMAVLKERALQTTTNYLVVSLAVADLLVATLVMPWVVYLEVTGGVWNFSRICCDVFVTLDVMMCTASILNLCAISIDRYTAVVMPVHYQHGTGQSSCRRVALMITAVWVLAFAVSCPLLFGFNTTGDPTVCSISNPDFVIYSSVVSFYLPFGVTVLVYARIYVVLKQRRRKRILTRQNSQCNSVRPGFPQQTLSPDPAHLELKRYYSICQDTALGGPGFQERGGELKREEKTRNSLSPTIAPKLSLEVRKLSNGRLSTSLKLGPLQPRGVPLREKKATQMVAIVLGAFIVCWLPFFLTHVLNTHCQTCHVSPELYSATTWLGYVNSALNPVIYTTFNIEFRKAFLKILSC
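Agonist mode: compounds and dopamine controls were applied to plated cells for 90 min at 37 degrees C after an overnight attachment at 1500 cells/well. Luminescent read-out followed 30 - 60 minutes at room temperature with DiscoveRx detection reagent.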
D3 antag: antagonists of human D3 dopamine receptor | P35462 | 360,000 compounds, 2.5% hits | max response, negative = inhibition, % | D3R cells, DiscoveRx beta-arrestin luminescence, antagonist mode; stronger effect = lower value; in the data active = max response below about -50%; inconclusive = no clear call, values can overlap the other calls; note: % is set by controls: 0 for no effect and ±100 for the full control effect
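Cells expressing the human receptor were seeded at 1500 cells/well, incubated overnight at 37 degrees C in 5% CO2, then exposed to library compounds with dopamine controls for 90 minutes at 37 degrees C before luminescent detection.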
GLP1R inv ag: acts as inverse agonist at human GLP-1 receptor; P43220; HEK293 GLP-1R CRE-luciferase, luminescence, 24 h; GLP-1R form is constitutively active; Potency, µM (top dose mostly 38.3 µM), inactives show at the highest dose activity change, negative = inhibition, hits mostly inhibitors; 410,000 compounds, 1.6% hits; note: potency is the fitted concentration of half-maximal effect; % is set by controls: 0 for no effect and ±100 for the full control effect; nearly all actives have a fitted effect of over 55% in size
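Cells are plated, allowed 12 hours at 37 deg C, then treated with compounds for 24 hr before luciferase detection reagent is added and luminescence is read after 12 min at room temperature. The HEK293 line carries constitutively active GLP-1R with a cAMP-responsive reporter.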
GLP1R ag: activates the human GLP-1 receptor; P43220; HEK293 GLP-1R CRE-luciferase, luminescence, 4-6 h; cells express a hypersensitive GLP-1R form; Potency, µM (top dose mostly 45.6 µM), for inactives: at the top dose activation, actives largely listed as activators; 380,000 compounds, 0.007% hits; AID 624172; note: potency is the fitted concentration of half-maximal effect; % of control where 0% means no effect
Numbers without * were called inactive; u = inconclusive; x = not tested or not shown; [ ] = dose if it differs, or a comment. Rows were chosen to be rich in hits. Some 4.3% of all compounds tested hit in one or more screens of this group. Unless noted, calls come from the whole dose curve; as a rule, active = well fitted curve in the direction sought with a large enough effect; inconclusive = small, poorly fitted or top-dose-only effect, or another doubt; inactive = no such curve, though single readings can be large; an effect the other way counts as inactive or inconclusive.

SMILES | D3 ag | D3 antag | GLP1R inv ag | GLP1R ag
COc1cc(C2C(C(=O)Nc3ccccc3C)=C(C)Nc3ncnn32)ccc1OCC(N)=O (stereo not given) | -5 | x | -9% | 14%
COc1ccc(-c2cc3c(=O)n(CC(=O)Nc4ccc(Br)c(C)c4)ccn3n2)cc1OC | -12 | x | 5% | x
Cc1cc(=O)n(CCCc2ccccc2)[nH]1 | -6 | -67* | 13% | -4%
C=CCOc1ccc(CNc2ccc(NC(=O)CCC)cc2)cc1OCC | -8 | -6 | u | 5%
Cc1ccc(/C=C/c2nc3ccccc3[nH]2)cc1 | 4 | x | 2.5µM* | x
Cc1ccccc1-c1nnc(SCC(=O)N(C)C2CCCCC2)o1 | 1 | x | 3% | x
CN1C(=O)/C(=C/c2ccccc2OCc2cccc(F)c2)N(C)C1=S | -4 | 24 | 5.6µM* | 12%
Cc1ccc(NC(=O)c2cc3c(-c4ccccc4)nn(-c4ccccc4)c3s2)cc1 | 5 | x | -9% | -4%
C=CCOc1c(Br)cc(CNc2ccc3[nH]c(=O)[nH]c3c2)cc1OCC | -1 | 0 | 20%[7.66 µM] | 12%
COc1cccc(C(=O)Nc2nc3ccccc3[nH]2)c1 | 1 | 1 | 7.9µM* | -21%
Cc1ccc(-n2nnc(-c3nc(-c4cccs4)no3)c2N)c(C)c1 | 3 | x | 4% | x
CC(C(=O)NC(C)(C)C)N(Cc1cccs1)C(=O)CCN1CCc2ccccc21 (stereo not given) | -7 | -16 | 10µM* | 13%
CC(C)(C)NCC(O)COc1ccccc1C(=O)CCc1ccccc1 (stereo not given) | -7 | -21 | 11µM* | -3%
CCCC(O)(c1ccc(Cl)cc1)C(CN1CCOCC1)c1ccc(Cl)cc1 (stereo not given) | 5 | 1 | u | 5%
CC(C)COc1ccc(-c2nnc(-c3ccncc3)o2)cc1 | 9 | 52 | 25% | 22%
COc1ccc(C(=O)Nc2cccc(-c3cn4ccsc4n3)c2)c(OC)c1 | 63* | x | u | x
OC(c1ccccc1)c1nc(-c2cccc(F)c2)cs1 (stereo not given) | -8 | -55* | u | 8%
COc1ccc(CCNC(=O)Cn2c(=O)[nH]c3ccsc3c2=O)cc1OC | 2 | -13 | 10% | 1%
Cc1ccc([N+](=O)[O-])cc1N=C(c1cccc(Br)c1)N1CCOCC1 | 1 | u | 7.9µM* | 6%
O=C(Nc1c(-c2ccccc2)nc2ccccn12)c1cccc(F)c1 | -11 | -27 | 10µM* | 3%
COc1ccc(CCNC(=O)c2ccc3c(c2)N(Cc2cc(C)ccc2C)C(=O)c2ccccc2S3=O)cc1OC (stereo not given) | -4 | x | 0% | 1%
Cc1ccc(C(=O)N/N=C\c2cc3c(cc2Br)OCO3)s1 | -35 | -66* | 4% | 17%
O=S(=O)(N/N=C/c1cccc(OC2CSC2)c1)c1ccccc1 | -10 | -66* | u | -2%
COc1ccccc1-c1cc(C(=O)N/N=C/c2cccs2)c2ccccc2n1 | -31 | -78* | u | -1%
Cc1ccccc1-c1nc(S(=O)(=O)c2ccccc2)c(N2CCCC2)o1 | -3 | 17 | 8% | -3%
SMILES | D3 ag | D3 antag | GLP1R inv ag | GLP1R ag
CCCC(c1nnnn1C(C)(C)C)N1CCN(c2ccccc2)CC1 (stereo not given) | 4 | 3 | -13% | 13%
CC1CCCC(C)N1C(=O)CSc1nnc(-c2c[nH]c3ccccc23)o1 (stereo not given) | -2 | 7 | -11% | 0%
CC1(Br)C(Sc2ccccc2[N+](=O)[O-])=Nc2ccccc21 (stereo not given) | -13 | -51* | u | 11%
O=C(N/C(=C\c1ccccc1)C(=O)N1CCOCC1)c1ccc(Br)o1 | -3 | -4 | -29% | 9%
CCOC(=O)Cc1nc2ccccc2[nH]1 | -23 | 16 | -1% | 1%
Cc1ccc(C(=O)N(CCc2ccccc2)Cc2ccccc2)cc1S(=O)(=O)N1CCOCC1 | -6 | 1 | 10µM* | 5%
O=C(C1=C[C@H](c2ccc(C(F)(F)F)cc2)C[C@H](OCc2ccc(CO)cc2)O1)N1CCN(Cc2ccc3c(c2)OCO3)CC1 | -17 | u | 10µM* | -1%
COc1ccc(C(O)(CC(C)C)C(CN2CCOCC2)c2ccccc2)cc1 (stereo not given) | 88* | -24 | -31% | 16%
Cc1ccccc1S(=O)(=O)N1C(c2ccc(Cl)c(Cl)c2)CC=C(C(=O)O)C1c1cccc(Br)c1 (stereo not given) | -5 | -25 | 10µM* | x
S=C(Nc1ccc(CN2CCCCC2)cc1)Nc1cccc(Cl)c1Cl | -55 | -76* | u | -14%
COc1cccc(-n2c(=O)c3c(C)c(C)sc3n(Cc3ccccc3C#N)c2=O)c1 | 2 | x | 3% | x
CC(=O)Nc1ccccc1OCc1cc(=O)n2c3c(sc2n1)CCCC3 | 60* | x | 7% | 0%
CC(C)(C)c1ccc(-c2nc(SCC(=O)Nc3ccc(Cl)cc3)[nH]c(=O)c2C#N)cc1 | -7 | x | u | x
S=C(NC1CCCCC1)N(CCc1nc2ccccc2[nH]1)C1CCCC1 | -1 | 0 | 10µM* | -5%
CCc1nc2c(OCc3ccccc3C)cccn2c1N(C)C(=O)C(C)C | -19 | -78* | u | 6%
COc1ccc(-c2cc(-c3ccccc3)no2)cc1 | 35* | 20 | u | -8%
O=C(/C=C/c1cn(-c2ccccc2)nc1-c1cccc(Cl)c1)N1CCN(c2ccccn2)CC1 | -5 | 16 | 7.1µM* | 2%
Oc1ccc(/C=C/c2nc(-c3ccccc3O)n(-c3ccccc3)n2)c(O)c1 | 7 | x | -25% | x
CN1CCN(CCCNC(=O)C2CC(=O)N(C3CCCCC3)C2)CC1 (stereo not given) | 4 | 16 | 11% | -12%
CC1(c2nnc(-c3ccccc3)o2)CC(c2ccc([N+](=O)[O-])cc2)=NO1 (stereo not given) | 37* | 37 | u | 4%
CCCN(CCC)Cc1c(C(=O)N/N=C/C(C)=C\c2ccco2)nnn1-c1nonc1N | 15 | 30 | 3.5µM* | 0%
c1ccc2c(c1)ccc1ccccc12 | 0 | -9 | 10% | 0%
CCOC(=O)C1CCCN(C(=O)c2[nH]c3ccccc3c2Sc2ccc(Cl)cc2)C1 (stereo not given) | -15 | x | 11µM* | x
CC1CN(C(=O)c2ccccc2OCc2ccc(Cl)cc2Cl)CC(C)O1 (stereo not given) | 1 | 0 | 10µM* | 10%
C(=C\c1ccccc1)/CN1CCN(C(c2nnnn2C2CCCC2)C2CC2)CC1 (stereo not given) | -19 | u | -6% | -4%
CCOC(=O)c1ccc(Oc2nc(N(C)C)nc(N(C)C)n2)cc1 | 1 | 64 | -61% | 5%
Cc1cc(C)cc(OCC(=O)NC(Cc2c[nH]c3ccccc23)C(=O)O)c1 (stereo not given) | -1 | x | 12% | x
COC(=O)c1c(-c2ccc(Cl)cc2)noc1N1CCN(c2ccccc2OC)CC1 | 28 | x | 0% | x
O=C(N/N=C/c1ccc([N+](=O)[O-])cc1)c1cc(-c2ccc3c(c2)OCO3)n[nH]1 | 0 | 7 | 2% | 9%
CCC(C)C(=O)N1c2ccccc2C(=C2SC(C(=O)OC)=C(C(=O)OC)S2)C(=S)C1(C)C (stereo not given) | -11 | u | 10µM* | -1%
